Hits are enriched below; roughly 32% of the tested compounds scored in any of these assays.
CYP2C19 activ: human CYP2C19 activators, primary screen, biochemical, luminescence. recombinant CYP2C19, luciferin-H EGE luminescence; active compounds read high; 0 = fully inhibited enzyme, 1 = untreated enzyme. activation factor at 5 µM. 96,000 tested, under 10 active. AID 1025, 2008;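 active means activation factor of at least 2 at 5 µM in the primary screen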;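 further: 0 = wells with 2.5 mM tranylcypromine and 1 = vehicle-only wells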
Target sequence (P33261 whole entry, looked up): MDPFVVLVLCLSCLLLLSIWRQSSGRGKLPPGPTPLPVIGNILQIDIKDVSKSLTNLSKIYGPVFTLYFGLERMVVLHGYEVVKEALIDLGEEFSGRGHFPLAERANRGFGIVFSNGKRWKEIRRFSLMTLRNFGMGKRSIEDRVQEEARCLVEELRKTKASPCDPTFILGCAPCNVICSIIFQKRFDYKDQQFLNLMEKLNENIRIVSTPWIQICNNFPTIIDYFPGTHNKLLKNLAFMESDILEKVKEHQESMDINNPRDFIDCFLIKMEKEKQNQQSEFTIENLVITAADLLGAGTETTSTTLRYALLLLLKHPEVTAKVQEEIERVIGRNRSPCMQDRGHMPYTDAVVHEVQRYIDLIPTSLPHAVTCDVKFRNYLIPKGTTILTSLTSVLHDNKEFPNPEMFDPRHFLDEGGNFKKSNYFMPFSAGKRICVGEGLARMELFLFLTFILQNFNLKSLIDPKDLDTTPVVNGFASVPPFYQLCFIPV
PostGolgi yeast: phenotypic screen on post-Golgi transport, primary screen; post-Golgi transport phenotypic cell assay; inhibition, % at 10 µM; 98,000 compounds, 0.9% hits; AID 739, 2007;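 further: yeast cells grown in 1536-well plates; yeast grown about 18 h at 30C before absorbance read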
CYP2C9 act: human CYP2C9 activators, primary screen, biochemical, luminescence; Cytochrome P450 2C9 (Homo sapiens), P11712; recombinant CYP2C9, luciferin-H conversion; active compounds read high; factor 1 = untreated enzyme, 0 = blocked; activation factor at 5 µM; 96,000 compounds, 1.4% hits; AID 1024, 2008;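 active means activation factor of 2 or more for CYP2C9 at a 5 µM dose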;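 further: 0 = sulfaphenazole-blocked wells and 1 = vehicle-only wells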
PostGolgi ctrl: growth inhibition of yeast control strain, primary screen, counter-screen for post-Golgi transport modulator project; inhibition, % at 10 µM; AID 738, 2007; 98,000 compounds, 5% hits; efflux-deficient yeast background strain, growth absorbance A615, 16 h
CYP2C19 inhib: blockers of cytochrome P450 2C19 activity – biochemical, luminescence, ADME assay, primary screen; P33261; CYP2C19 Supersomes, luciferin-H EGE luminescence, 30 min; inhibition, % at 5 µM; 96,000 compounds, 21% hits;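 active means CYP2C19 inhibition above a set limit at 5 µM in the primary screen, cut at about 50% in these data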;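 further: plate controls were negative control wells for no effect and 2.5 mM tranylcypromine positive control for full effect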
CYP2C9 inhib: blockers of cytochrome P450 2C9 activity – biochemical, luminescence, ADME assay, primary screen | 96,000 compounds, 20% hits | CYP2C9 Supersomes, luciferin-H conversion | P11712 | inhibition, % at 5 µM;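 active means blocking of liver enzyme CYP2C9 beyond about 50% at 5 µM, limit read from the data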
* hit, by the source's call; . = no result given. Unless noted, no stated cut-off is given here; in the data, active means inhibition above about 30%; inactive means the rest.

SMILES | CYP2C19 activ | PostGolgi yeast | CYP2C9 act | PostGolgi ctrl | CYP2C19 inhib | CYP2C9 inhib
CCOc1ccccc1N1C(=O)NC(=O)/C(=C/c2ccc3c4c(cccc24)CC3)C1=O | 0.9 | 5 | 4.1* | -2 | 7 | -306
NC12CN3CN(CN(C3)C1)C2 (tested in a mixture with another compound) | 1 | -10 | 2* | 10 | 5 | -97
CC1=NN(c2ccccc2)C(=O)C1/C=C1/C(=O)NC(=O)N(c2cccc(C)c2)C1=O (stereo not drawn) | 1.1 | 12 | 0.8 | -4 | -14 | 16
COc1cc(-n2c(=S)[nH]c3ccccc3c2=O)c(Cl)cc1Cl | 0.1 | 12 | 0.4 | 9 | 90* | 58*
CN1C(=O)N(C)C(=O)C(CCc2ccncc2)(Cc2ccc3c(c2)OCO3)C1=O | 0 | -18 | 0.3 | -1 | 99* | 74*
CC1(C)CC(n2[nH]c(=O)c3c2NC(=O)CSC3c2ccccc2)CCO1 (stereo not drawn) | 1 | -2 | 1 | -6 | -4 | 1
Cc1ccc2cccc(OC(=O)N(C)c3ccccc3)c2n1 | 0.1 | 2 | 0.7 | -2 | 90* | 28
CCOC(=O)CN1C(=O)C2(C(C#N)=C(N)Oc3ccccc32)C(C(=O)OC)=C1C (stereo not drawn) | 0.8 | 22 | 1 | 4 | 16 | -4
CC(=NCCN1CCOCC1)c1c(O)n(C2CCCCC2)c(=O)[nH]c1=O | 0.9 | 4 | 0.8 | 6 | 10 | 21
CCCCn1c(O)c(C=NCCCN(CC)CC)c(=O)[nH]c1=O | 1.1 | 5 | 1 | 46* | -7 | -2
CC1=NN(c2ccccc2)C(=O)C1/C=C1\C(=O)NC(=O)N(c2ccc(C)c(C)c2)C1=O (stereo not drawn) | 1.1 | 4 | 0.3 | 27 | -15 | 68*
Cn1cc(C(=O)c2ccccc2)c2ccccc21 | 0.8 | -1 | 2.9* | 3 | 23 | -192
Cc1cc(OC(=O)CCCNC(=O)OC(C)(C)C)c2c3c(c(=O)oc2c1)CCC3 | 0.6 | -4 | 0.4 | 18 | 41 | 55*
C=CCOC(=O)COc1cc(C)cc2oc(=O)c3c(c12)CCC3 | 0.2 | -1 | 0.4 | 8 | 84* | 58*
CCOc1ccc(-n2c(O)c(C=NCCN(CC)CC)c(=O)[nH]c2=O)cc1 | 1 | -1 | 1 | 36* | 3 | 4
O=C(Cc1ccccc1)N1CCN(Cc2c[nH]c3ccccc23)CC1 | 0.4 | 3 | 0.5 | -5 | 62* | 46
CCN1CCN(Cc2cc(C(C)(C)C)c(O)c(C(C)(C)C)c2)CC1 | 0.9 | -4 | 0.7 | 6 | 13 | 26
O=C(C1CC(c2ccccc2O)=NO1)N1CCC2(CC1)OCCO2 (stereo not drawn) | 0 | -8 | 1 | 7 | 100* | 3
Cc1cc(OCc2nn[nH]n2)c2c3c(c(=O)oc2c1)CCCC3 | 1.2 | 6 | 0.3 | 6 | -17 | 72*
CC(Cc1ccccc1Sc1ccccc1O)N(C)C (stereo not drawn) | 0.4 | -2 | 0.8 | 6 | 61* | 21
COc1ccc(-n2c(O)c(C(C)=NC3CC3)c(=O)[nH]c2=O)cc1 | 0.7 | -1 | 1.2 | 5 | 31 | -16
Cc1cc(OC(=O)CCNC(=O)OC(C)(C)C)c2c3c(c(=O)oc2c1)CCC3 | 0.7 | 5 | 0.7 | 25 | 29 | 29
CCCN(CC#CCOc1ccc(OC)cc1)CCC | 0.8 | 6 | 0.8 | -4 | 19 | 15
CC(C)Oc1cc(-n2c(=S)[nH]c3ccccc3c2=O)c(Cl)cc1Cl | 0.1 | 21 | 0.3 | 28 | 90* | 72*
O=C(COc1ccccc1)N1CCN(Cc2c[nH]c3ccccc23)CC1 | 1 | -5 | 0.9 | 16 | 3 | 12
SMILES | CYP2C19 activ | PostGolgi yeast | CYP2C9 act | PostGolgi ctrl | CYP2C19 inhib | CYP2C9 inhib
O=C1NC(=O)C(CCc2ccncc2)(Cc2ccc3c(c2)OCO3)C(=O)N1CCc1ccccc1 (stereo not drawn) | 0 | 4 | 0.1 | 16 | 99* | 90*
CCC(=NCc1ccc2c(c1)OCO2)c1c(O)n(C2CCCCC2)c(=O)[nH]c1=O | 0 | 22 | 0 | 67* | 99* | 100*
CC12CN3CC(c4ccccc4)(CN(C1)C31CCCCC1)C2=O | 0.9 | 4 | 1.2 | 2 | 14 | -24
O=C(O)c1c[nH]c2ccc(S(=O)(=O)N(CCCl)CCCl)cc12 | 1.2 | 3 | 1.2 | 9 | -16 | -18
CN1CCN(C(=O)COc2ccc(-c3nc4ccccc4s3)cc2)CC1 | 1 | 3 | 1.1 | 12 | 3 | -10
Cc1ccc(N(C)C(=O)Oc2cccc3cccnc23)cc1 | 0.1 | 1 | 0.5 | -2 | 87* | 49
Cc1cc(OCc2ccc([N+](=O)[O-])cc2)c2c3c(c(=O)oc2c1)CCCC3 | 0.4 | 1 | 0.2 | 0 | 60* | 79*
CCC(=NCCO)c1c(O)n(C2CCCCC2)c(=O)[nH]c1=O | 0.4 | 0 | 0.6 | 5 | 61* | 37
CC12CN3CC(C)(CN(C1)C3c1ccco1)C2=O (stereo not drawn) | 0.9 | -5 | 0.9 | -3 | 5 | 6
CSc1ccc(C(=O)C(C)(C)N2CCOCC2)cc1 | 0.1 | 9 | 0.8 | 15 | 92* | 23
OC1(c2ccc(F)cc2)CC2CCC(C1)N2Cc1nnnn1C1CCCCC1 (stereo not drawn) | 0.5 | -2 | 0.6 | 8 | 50* | 43
CCCCn1c(O)c(C(CC)=NCCN2CCCCC2)c(=O)[nH]c1=O | 0.8 | 26 | 0.8 | -6 | 21 | 22
O=C(N/N=C1/CN2CCC1CC2)c1cc2ccccc2cc1O | 1.1 | -5 | 1 | 15 | -10 | -4
COc1ccc2c(c1OC)C(=O)OC2c1c(O)n(C2CCCCC2)c(=O)[nH]c1=O (stereo not drawn) | 0.9 | -4 | 0.3 | 7 | 6 | 69*
COc1cccc(NC(=O)CN2CC(c3ccccc3)CC2=O)c1 (stereo not drawn) | 0.4 | 5 | 1 | 0 | 61* | 0
CCC(=NCCO)c1c(O)n(-c2ccccc2)c(=O)[nH]c1=O | 1 | 1 | 1 | 24 | -2 | -4
Cc1cc(C)nc(/N=C(\N)c2c(O)[nH]c(=O)[nH]c2=O)n1 | 1 | 8 | 1 | 5 | 3 | 1
CC(=O)c1ccccc1NC(=O)C1C2CCC(O2)C1C(=O)O (stereo not drawn) | 0.7 | -12 | 1.2 | 18 | 34 | -18
Cn1ncnc2c(=O)n(C)c(=O)nc1-2 | 0.1 | . | 0.2 | . | 95* | 80*
CCC1(CCc2ccncc2)C(=O)NC(=O)NC1=O | 1 | -8 | 0.6 | -3 | 4 | 42
